Reference: PubChem BioAssay (Tox21)
Unmarked numbers belong to inactive results. Results filed as inconclusive are left out. Where a call stands in place of a potency, no number is given. The source made the active and inactive calls. Unless noted, the call rests on the fitted dose curve; in most records, active means well fitted curve in the direction sought with a large enough effect in the repeat runs; inconclusive means weak or mixed curves; inactive means no such curve, though single readings can be large; an effect the other way counts as inactive or inconclusive.

Experiments:
[1] = qHTS assay to identify small molecule antagonists of the estrogen receptor beta (ER-beta) signaling pathway - cell viability counter screen (AID 1259382);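 further: HEK293T cells carrying ER-beta-UAS-bla reporter stimulated with estradiol; series mostly up to about 92 µM; nearly all actives have a fitted effect of over 55% in size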
Procedure, shortened: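 ER-beta-UAS-bla HEK293T cells in 2% charcoal-stripped FBS medium, treated with compound plus 1 nM 17-beta-estradiol for 16 h at 37C. Viability read by CellTiter-Glo luminescence after 30 min at room temperature in the same wells.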

[2] = qHTS assay to identify small molecule agonists or antagonists of the thyroid stimulating hormone receptor (TSHR) signaling pathway - wild type cell line counter screen (AID 1259384; calls by dose curve)
Procedure, shortened: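 Wild-type Hek293 cells, 800/well, 18 h at 37C, then compound with Ro20-1724 for 30 min RT. cAMP by HTRF (cAMP-d2/anti-cAMP cryptate), 1 h RT, fluorescence read. 15 concentrations, triplicates.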

[3] = target: Thyrotropin receptor (Homo sapiens) (UniProt P16473); assay: qHTS assay to identify small molecule antagonists of the thyroid stimulating hormone receptor (TSHR) signaling pathway (AID 1259385; calls by dose curve; further: nearly all actives have a fitted effect of over 20% in size)
Sequence of Thyrotropin receptor (Homo sapiens) (P16473 whole entry, looked up): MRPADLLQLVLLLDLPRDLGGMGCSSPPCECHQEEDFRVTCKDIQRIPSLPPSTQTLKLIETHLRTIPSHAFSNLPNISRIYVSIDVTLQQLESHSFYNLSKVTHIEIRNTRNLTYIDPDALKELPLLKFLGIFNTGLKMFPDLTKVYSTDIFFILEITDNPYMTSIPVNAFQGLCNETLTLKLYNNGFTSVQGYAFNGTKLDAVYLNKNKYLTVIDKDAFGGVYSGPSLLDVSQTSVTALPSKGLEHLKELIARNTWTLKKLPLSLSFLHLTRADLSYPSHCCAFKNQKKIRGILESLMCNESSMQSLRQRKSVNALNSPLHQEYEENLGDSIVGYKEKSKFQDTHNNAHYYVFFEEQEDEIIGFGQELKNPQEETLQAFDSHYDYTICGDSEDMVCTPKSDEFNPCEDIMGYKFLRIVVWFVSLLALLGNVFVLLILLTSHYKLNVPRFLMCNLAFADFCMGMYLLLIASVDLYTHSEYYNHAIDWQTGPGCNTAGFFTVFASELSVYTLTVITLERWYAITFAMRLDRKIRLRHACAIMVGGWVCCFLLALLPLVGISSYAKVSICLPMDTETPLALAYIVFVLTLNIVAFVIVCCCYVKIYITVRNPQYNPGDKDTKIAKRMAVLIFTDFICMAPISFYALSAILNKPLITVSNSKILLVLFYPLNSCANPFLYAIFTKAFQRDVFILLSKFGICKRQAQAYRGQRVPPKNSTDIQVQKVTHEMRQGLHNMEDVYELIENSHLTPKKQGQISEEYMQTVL
Procedure, shortened: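 TSHR-HEK293 cells (800/well) plated 18 h, then compounds with Ro20-1724 and TSH at 1.5 ng/mL final, 30 min at room temperature. cAMP quantified by HTRF (cAMP-d2/anti-cAMP-cryptate, 1 h); 15 concentrations in triplicate.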

[4] = qHTS assay to identify small molecule agonists of the estrogen receptor alpha (ER-alpha) signaling pathway in the presence of an antagonist - cell viability counter screen (AID 1259386);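 further: series mostly up to about 92 µM; cells exposed to compounds for 22 h at 37 °C before the viability read; nearly all actives have a fitted effect of over 30% in size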
Procedure, shortened: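 Cell viability in VM7Luc4E2 cells (endogenous full-length ER-alpha) measured by CellTiter-Fluor fluorescence in the same wells as the luciferase screen. Cells pre-cultured 5 days in charcoal-stripped serum, then treated 22 h with compounds at 15 concentrations plus 10.0nM ICI-182,780.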

[5] = target: Progesterone receptor (Homo sapiens) (UniProt P06401); assay: qHTS assay to identify small molecule agonists of the progesterone receptor (PR) signaling pathway (AID 1346784; calls by dose curve; further: nearly all actives have a fitted effect of over 30% in size; further: potency means the concentration at half of the fitted maximal effect)
Sequence of Progesterone receptor (Homo sapiens) (P06401 whole entry, looked up): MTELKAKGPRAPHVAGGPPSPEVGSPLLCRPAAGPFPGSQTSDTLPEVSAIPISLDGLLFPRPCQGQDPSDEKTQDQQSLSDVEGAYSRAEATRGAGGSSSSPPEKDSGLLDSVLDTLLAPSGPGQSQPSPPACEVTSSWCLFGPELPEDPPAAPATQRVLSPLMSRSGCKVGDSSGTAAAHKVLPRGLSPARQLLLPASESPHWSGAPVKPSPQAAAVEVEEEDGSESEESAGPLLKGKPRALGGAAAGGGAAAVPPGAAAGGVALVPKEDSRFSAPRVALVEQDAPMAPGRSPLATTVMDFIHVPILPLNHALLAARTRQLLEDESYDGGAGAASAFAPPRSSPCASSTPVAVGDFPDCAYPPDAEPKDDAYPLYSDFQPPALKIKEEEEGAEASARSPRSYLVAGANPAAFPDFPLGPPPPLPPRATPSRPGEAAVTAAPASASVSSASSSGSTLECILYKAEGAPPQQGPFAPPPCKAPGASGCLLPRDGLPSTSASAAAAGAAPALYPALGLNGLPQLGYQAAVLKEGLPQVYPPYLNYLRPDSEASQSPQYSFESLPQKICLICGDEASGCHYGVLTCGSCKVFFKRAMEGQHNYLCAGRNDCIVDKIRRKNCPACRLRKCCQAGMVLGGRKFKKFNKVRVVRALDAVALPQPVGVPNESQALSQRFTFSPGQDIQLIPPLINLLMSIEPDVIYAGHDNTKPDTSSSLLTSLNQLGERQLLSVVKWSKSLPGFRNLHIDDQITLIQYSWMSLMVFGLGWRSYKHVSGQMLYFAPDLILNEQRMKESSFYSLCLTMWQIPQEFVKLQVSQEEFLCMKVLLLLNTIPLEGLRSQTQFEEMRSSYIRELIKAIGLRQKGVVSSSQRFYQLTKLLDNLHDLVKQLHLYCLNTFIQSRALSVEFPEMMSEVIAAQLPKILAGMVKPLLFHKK
Procedure, shortened: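 Compounds were tested for PR agonism in HEK 293T cells bearing a beta-lactamase gene under UAS control. Treatment lasted 16 hr at 37C; signal came from fluorescence of a FRET substrate.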

[6] = target: Progesterone receptor (Homo sapiens) (UniProt P06401); assay: qHTS assay to identify small molecule antagonists of the progesterone receptor (PR) signaling pathway (AID 1346795; active means well fitted inhibition curve with a large enough effect in the signal ratio in the repeat runs, not every such curve was filed as active; the % refers to the signal ratio)
Procedure, shortened: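 In HEK293T cells bearing the PR-UAS-bla reporter, compound effects on promegestone-driven (1 nM) beta-lactamase expression are assessed after 16 hr using a fluorescent FRET substrate incubated 2 hr at room temperature.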

[7] = qHTS assay to identify small molecule antagonists of the progesterone receptor (PR) signaling pathway - cell viability counter screen (AID 1346798); further: series mostly up to about 92 µM; nearly all actives have a fitted effect of over 50% in size
Procedure, shortened: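 Following a 4 hr attachment, PR-UAS-bla HEK293T cells in charcoal-stripped FBS medium were exposed to compounds with R5020 for 16 hr; CellTiter-Glo was added and luminescence read after 30 min at room temperature.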

[8] = qHTS assay to identify small molecule antagonists of the TGF-beta/Smad signaling pathway - cell viability counter screen (AID 1346824); further: nearly all actives have a fitted effect of over 50% in size
Procedure, shortened: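 SBE-bla HEK 293T cells, incubated overnight, then compound plus 0.25 ng/mL TGF-beta1 (stock added) for 5 hr at 37 C. Viability was read in the same wells by CellTiter-Glo luminescence after 30 min at room temperature.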

[9] = qHTS assay to identify small molecule agonists of the TGF-beta/Smad signaling pathway - cell viability counter screen (AID 1346829); further: top concentration of the series differs between compounds; nearly all actives have a fitted effect of over 45% in size
Procedure, shortened: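 CellTiter-Glo luminescence readout; SBE-bla HEK 293T cells, overnight plating, compound 5 hr at 37 C/5% CO2, then bla substrate 2 hr RT, then CellTiter-Glo 30 min RT.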

[10] = qHTS assay to identify small molecule agonists of the TGF-beta/Smad signaling pathway (AID 1346859; active means well fitted activation curve with a large enough effect in the signal ratio in the repeat runs, not every such curve was filed as active; the % refers to the signal ratio; further: series mostly up to about 77 µM)
Procedure, shortened: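 Each well held 4,000 SBE-bla HEK 293T cells incubated overnight before compound addition; 5 hr later the cleavable FRET substrate went on for 2 hr at room temperature, and fluorescence was read at two emissions.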

[11] = target: Thyrotropin-releasing hormone receptor (Homo sapiens) (UniProt P34981); assay: qHTS assay to identify small molecule antagonists of the thyrotropin-releasing hormone receptor (TRHR) signaling pathway (AID 1346877; active means well fitted inhibition curve with a large enough effect in the repeat runs, not every such curve was filed as active; further: series mostly up to about 51 µM)
Sequence of Thyrotropin-releasing hormone receptor (Homo sapiens) (P34981 whole entry, looked up): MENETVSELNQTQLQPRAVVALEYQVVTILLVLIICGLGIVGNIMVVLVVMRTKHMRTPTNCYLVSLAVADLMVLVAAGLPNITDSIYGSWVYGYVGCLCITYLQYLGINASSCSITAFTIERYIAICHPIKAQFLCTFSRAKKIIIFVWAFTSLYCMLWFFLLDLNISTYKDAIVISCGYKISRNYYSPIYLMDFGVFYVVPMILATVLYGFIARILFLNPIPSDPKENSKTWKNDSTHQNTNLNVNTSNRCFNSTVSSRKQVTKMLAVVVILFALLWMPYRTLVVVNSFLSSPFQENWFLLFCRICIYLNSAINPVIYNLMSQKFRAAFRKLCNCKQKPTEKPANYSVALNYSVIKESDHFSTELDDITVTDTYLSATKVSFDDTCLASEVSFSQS
Procedure, shortened: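 TRHR-expressing HEK293 cells loaded with calcium dye for 2 h at 37 C; compounds pre-incubated 5 min at room temperature before TRH challenge at 1 nM final. Intracellular calcium fluorescence read kinetically for 3 min; 15 concentrations in triplicate.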

[12] = target: Thyrotropin-releasing hormone receptor (Homo sapiens) (UniProt P34981); assay: qHTS assay to identify small molecule agonists of the thyrotropin-releasing hormone receptor (TRHR) signaling pathway (AID 1346891; calls by dose curve; further: series mostly up to about 58 µM)
Procedure, shortened: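 Screening of agonists relied on calcium signalling in HEK293 cells expressing human TRHR: dye loading 2 h at 37 °C preceded compound addition and a 3-min fluorescence time course.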

[13] = Human pregnane X receptor (PXR) small molecule agonists, qHTS cell viability counter screen (AID 1346977); further: nearly all actives have a fitted effect of over 50% in size
Procedure, shortened: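 Tox21 qHTS format; PXR-Luc HepG2, 2,000/well, charcoal-stripped FBS 5%. Cpd exposure 24hr. Read: CellTiter-Fluor fluorescence, multiplexed with luciferase.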

[14] = Caspase-3/7 induction in HepG2 cells by small molecules, qHTS assay (AID 1346978); further: nearly all actives have a fitted effect of over 15% in size
Procedure, shortened: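 Wild-type HepG2 cells, 2,000/well, settled 5 hr at 37 C and 5% CO2, then compound-treated for 17 hr; caspase-3/7 activity read by luminescent Caspase-Glo 3/7 after 30 min at room temperature.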

[15] = Caspase-3/7 induction in CHO-K1 cells by small molecules, qHTS cell viability counter screen (AID 1346979); further: nearly all actives have a fitted effect of over 35% in size
Procedure, shortened: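 CellTiter-Fluor viability check, qHTS format: wild-type CHO-K1, 16hr compound treatment, 1hr reagent incubation, fluorescence read.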

[16] = Caspase-3/7 induction in CHO-K1 cells by small molecules, qHTS assay (AID 1346980); further: nearly all actives have a fitted effect of over 15% in size
Procedure, shortened: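 Wild-type CHO-K1 cells exposed to compounds for 17hr at 37 C, 5% CO2. Caspase-3/7 activity then measured by Caspase-Glo 3/7 luminescence after 30min at room temperature.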

[17] = Caspase-3/7 induction in HepG2 cells by small molecules, qHTS cell viability counter screen (AID 1346981); further: series mostly up to about 92 µM; nearly all actives have a fitted effect of over 30% in size
Procedure, shortened: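 Wild-type HepG2 cells, 2,000/well, settled 5 hr at 37 C, 5% CO2 before compound addition. Viability read by CellTiter-Fluor fluorescence, reagent added after 16 hr compound exposure, then 1 hr at 37C, in the same wells as the caspase read.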

[18] = qHTS assay to identify small molecule agonists of the progesterone receptor (PR) signaling pathway - cell viability counter screen (AID 1346799; calls by dose curve; further: nearly all actives have a fitted effect of over 45% in size)
Procedure, shortened: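 Here, 3,000 PR-UAS-bla HEK293T cells per well were treated with compounds for 16 hr after a 6 hr preincubation at 37C and 5% CO2; cell viability is the CellTiter-Glo luminescence signal.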

## BrC/C=C/CBr
[1]
  activity change, negative = cytotoxicity: 3.59% [at 19 µM]
[2]
  cAMP activity change: -5.59% [at 18.9 µM]
[3]
  activity change, negative = inhibition: -1.56% [at 19 µM]
[4]
  activity change, negative = cytotoxicity: 2.04% [at 19 µM]
[5]
  activation: 1.6% [at 19 µM]
[6]
  activity change, negative = inhibition: -3.92% [at 18.9 µM]
[7]
  activity change, negative = cytotoxicity: 20.7% [at 18.9 µM]
[8]
  viability change, negative = cytotoxic: 0.16% [at 15.8 µM]
[9]
  activity change, negative = cytotoxicity: 11.2% [at 15.8 µM]
[10]
  activation: 1.06% [at 15.8 µM]
[11]
  activity, negative = inhibition: 0.461% [at 10.5 µM]
[12]
  activation: 0.238% [at 11.8 µM]
[13]
  activity change, negative = cytotoxicity: 5.06% [at 19 µM]
[14]
  caspase activation: -0.853% [at 19 µM]
[15]
  activity change, negative = cytotoxicity: 8.86% [at 19 µM]
[16]
  caspase-3/7 activation: 0.312% [at 19 µM]
[17]
  activity change, negative = cytotoxicity: -3.88% [at 19 µM]

## CCC1Nc2cc(Cl)c(S(N)(=O)=O)cc2S(=O)(=O)N1 (stereo unspecified)
[1]
  outcome: inactive
[2]
  outcome: inactive
[3]
  outcome: inactive
[4]
  Potency: inactive
[7]
  Potency: inactive
[18]
  Potency: inactive
[8]
  outcome: inactive
[9]
  outcome: inactive
[10]
  outcome: inactive
[13]
  Potency: inactive
[14]
  outcome: inactive
[15]
  Potency: inactive
[16]
  outcome: inactive
[17]
  Potency: inactive

## Nc1c(NC/C=C\COc2cc(CN3CCCCC3)ccn2)c(=O)c1=O
[1]
  activity change, negative = cytotoxicity: 0.149% [at 19 µM]
[2]
  cAMP activity change: -0.455% [at 18.9 µM]
[3]
  activity change, negative = inhibition: -4.41% [at 19 µM]
[6]
  activity change, negative = inhibition: 9.62% [at 18.9 µM]
[7]
  activity change, negative = cytotoxicity: 4.14% [at 18.9 µM]
[18]
  activity change, negative = cytotoxicity: -2.25% [at 19 µM]
[8]
  viability change, negative = cytotoxic: 0.148% [at 15.8 µM]
[9]
  activity change, negative = cytotoxicity: 2.86% [at 15.8 µM]
[10]
  activation: -0.0935% [at 15.8 µM]
[11]
  activity, negative = inhibition: -1.01% [at 10.5 µM]
[12]
  activation: -0.0658% [at 11.8 µM]
[14]
  caspase activation: -0.539% [at 19 µM]
[16]
  caspase-3/7 activation: -0.585% [at 19 µM]

## CCCCOC(=O)C(=O)OCCCC
[1]
  outcome: inactive
[4]
  Potency: inactive
[5]
  Potency: inactive
[6]
  Potency: inactive
[7]
  Potency: inactive
[18]
  Potency: inactive
[8]
  outcome: inactive
[9]
  outcome: inactive
[10]
  outcome: inactive
[11]
  outcome: inactive
[12]
  outcome: inactive
[13]
  Potency: inactive
[14]
  outcome: inactive
[15]
  Potency: inactive
[16]
  outcome: inactive
[17]
  Potency: inactive

## O=CO
[1]
  activity change, negative = cytotoxicity: 7.25% [at 8.39 µM]
[4]
  activity change, negative = cytotoxicity: -5.19% [at 8.39 µM]
[5]
  Potency: 2.51 µM (active)
[6]
  activity change, negative = inhibition: 8.24% [at 8.39 µM]
[7]
  activity change, negative = cytotoxicity: 2.97% [at 8.39 µM]
[8]
  viability change, negative = cytotoxic: -0.889% [at 6.97 µM]
[9]
  activity change, negative = cytotoxicity: 8.49% [at 6.97 µM]
[10]
  activation: 2.26% [at 6.97 µM]
[13]
  activity change, negative = cytotoxicity: -2.18% [at 8.39 µM]
[14]
  caspase activation: 0.203% [at 8.39 µM]
[15]
  activity change, negative = cytotoxicity: -2.32% [at 8.39 µM]
[16]
  caspase-3/7 activation: 0.126% [at 8.39 µM]

## CCCC(C)CC (stereo unspecified)
[1]
  outcome: inactive
[2]
  outcome: inactive
[3]
  outcome: inactive
[4]
  Potency: inactive
[6]
  Potency: inactive
[18]
  Potency: inactive
[8]
  outcome: inactive
[9]
  outcome: inactive
[10]
  outcome: inactive
[13]
  Potency: inactive
[14]
  outcome: inactive
[15]
  Potency: inactive
[16]
  outcome: inactive
[17]
  Potency: inactive

## C[C@@H]1C[C@H]2[C@@H]3C[C@H](F)C4=CC(=O)C=C[C@]4(C)[C@@]3(F)[C@@H](O)C[C@]2(C)[C@@]1(O)C(=O)CO
[1]
  outcome: inactive
[2]
  outcome: inactive
[3]
  outcome: inactive
[4]
  Potency: inactive
[5]
  Potency: 5.96 µM (active)
[18]
  Potency: inactive
[8]
  outcome: inactive
[9]
  outcome: inactive
[10]
  outcome: inactive
[11]
  outcome: inactive
[12]
  outcome: inactive
[13]
  Potency: inactive
[14]
  outcome: inactive
[15]
  Potency: inactive
[16]
  outcome: inactive

## CCOC(=O)CC(CC(=O)OCC)(OC(C)=O)C(=O)OCC
[1]
  outcome: inactive
[4]
  Potency: inactive
[5]
  Potency: inactive
[6]
  Potency: inactive
[7]
  Potency: inactive
[8]
  outcome: inactive
[9]
  outcome: inactive
[10]
  outcome: inactive
[11]
  outcome: inactive
[12]
  outcome: inactive
[13]
  Potency: inactive
[14]
  outcome: inactive
[15]
  Potency: inactive
[16]
  outcome: inactive
[17]
  Potency: inactive
